# Measurements taken from PubChem BioAssay.
# The source made the active and inactive calls.
# Assays:
# [1] = test system: Plasmodium falciparum Sir2 (PF13_0152, Sir2A); assay: pfSir2 binders on small-molecule microarrays, primary screen, biochemical, small-molecule microarray, 635 nm fluorescence (AID 1098); settings: small-molecule microarray binding, fluorescence 635 nm; higher = more signal;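 note: score merges spot fluorescence intensity with its signal-to-noise ratio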
# [2] = small-molecule microarray binders of probe aDKK1, primary screen, biochemical, biotinylated probe, 635/667 nm fluorescence (AID 1099); settings: higher = more signal;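 note: score merges 667nm spot fluorescence with signal to noise across triplicate slides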
# [3] = small-molecule microarray binders of probe aCHRDL2, primary screen, biochemical, biotinylated probe, 635/667 nm fluorescence (AID 1100); settings: higher = more signal
# [4] = splicing luciferase reporter signal modulators, primary screen, spliceosome inhibition project, cell-based, HEK293, splice +/- reporter (AID 1101); settings: luminescence, 24 h, higher = more signal, called active from +8 up or from −8 down;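 note: HEK293 cells carrying a splicing-competent luciferase reporter gene; test concentration not given here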
# [5] = molecular target: Fibroblast growth factor 10 (Homo sapiens) (UniProt O15520); assay: FGF10 binders on small-molecule microarrays, primary screen, biochemical, small-molecule microarray, 635 nm fluorescence (AID 1102); settings: FGF10 binding, fluorescence 635 nm, higher = more signal
# Sequence of Fibroblast growth factor 10 (Homo sapiens) (O15520 whole entry, looked up): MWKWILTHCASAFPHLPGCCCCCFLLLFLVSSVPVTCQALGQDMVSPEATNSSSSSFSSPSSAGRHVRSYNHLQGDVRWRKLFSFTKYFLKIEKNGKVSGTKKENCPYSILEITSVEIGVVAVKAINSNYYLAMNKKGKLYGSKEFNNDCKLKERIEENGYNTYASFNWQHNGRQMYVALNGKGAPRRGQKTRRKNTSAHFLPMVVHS
# [6] = test system: glycogen synthase kinase-3 (GSK3A per assay name; protocol says GSK3B); assay: GSK3 binders on small-molecule microarrays, primary screen, biochemical, small-molecule microarray, 635 nm fluorescence, GSK3A (AID 1103); settings: small-molecule microarray binding, fluorescence 635 nm; higher = more signal; note: the record names both GSK3A and GSK3B
# [7] = molecular target: Epidermal growth factor receptor (Homo sapiens) (UniProt P00533); assay: EGFR binders on small-molecule microarrays, primary screen, biochemical, small-molecule microarray, 635 nm fluorescence (AID 1104); settings: EGFR binding, higher = more signal;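 note: score merges 667 nm emission intensity with spot signal to noise over triplicate slides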
# Sequence of Epidermal growth factor receptor (Homo sapiens) (P00533 whole entry, looked up): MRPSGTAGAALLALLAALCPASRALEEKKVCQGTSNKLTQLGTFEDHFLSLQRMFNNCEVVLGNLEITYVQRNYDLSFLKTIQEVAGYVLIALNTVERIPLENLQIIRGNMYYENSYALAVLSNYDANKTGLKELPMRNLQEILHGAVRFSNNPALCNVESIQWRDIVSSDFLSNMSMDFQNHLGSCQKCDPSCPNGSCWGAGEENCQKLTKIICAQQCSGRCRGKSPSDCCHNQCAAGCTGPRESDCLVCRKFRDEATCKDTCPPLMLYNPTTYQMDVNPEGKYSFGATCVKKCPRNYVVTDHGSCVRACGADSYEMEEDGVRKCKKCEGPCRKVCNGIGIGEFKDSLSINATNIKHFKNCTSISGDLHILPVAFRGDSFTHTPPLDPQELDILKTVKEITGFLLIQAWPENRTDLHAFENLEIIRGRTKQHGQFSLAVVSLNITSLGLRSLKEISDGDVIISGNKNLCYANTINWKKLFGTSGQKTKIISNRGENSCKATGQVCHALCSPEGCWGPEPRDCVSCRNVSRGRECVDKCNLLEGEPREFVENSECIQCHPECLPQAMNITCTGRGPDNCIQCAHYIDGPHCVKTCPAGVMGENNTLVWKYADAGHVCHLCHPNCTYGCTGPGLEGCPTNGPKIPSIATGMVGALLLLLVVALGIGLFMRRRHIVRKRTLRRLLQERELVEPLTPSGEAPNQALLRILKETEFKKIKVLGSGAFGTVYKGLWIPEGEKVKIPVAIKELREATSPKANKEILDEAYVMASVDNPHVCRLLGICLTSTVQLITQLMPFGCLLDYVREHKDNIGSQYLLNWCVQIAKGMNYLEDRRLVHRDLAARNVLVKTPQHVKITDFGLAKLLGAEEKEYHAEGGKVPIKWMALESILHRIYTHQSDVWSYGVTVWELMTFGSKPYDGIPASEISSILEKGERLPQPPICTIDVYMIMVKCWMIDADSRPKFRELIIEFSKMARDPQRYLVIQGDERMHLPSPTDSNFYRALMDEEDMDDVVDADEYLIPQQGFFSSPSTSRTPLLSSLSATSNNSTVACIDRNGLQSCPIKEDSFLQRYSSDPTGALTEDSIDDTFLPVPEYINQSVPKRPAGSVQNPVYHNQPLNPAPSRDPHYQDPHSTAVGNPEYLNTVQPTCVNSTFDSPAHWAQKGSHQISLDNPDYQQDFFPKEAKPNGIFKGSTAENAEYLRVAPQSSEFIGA
# [8] = molecular target: Follistatin-related protein 3 (Homo sapiens) (UniProt O95633); assay: FSTL3 binders on small-molecule microarrays, primary screen, biochemical, small-molecule microarray, 635 nm fluorescence (AID 1105); settings: FSTL3 binding, higher = more signal;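 note: score merges emission near 667 nm and signal to noise per printed spot across three slides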
# Sequence of Follistatin-related protein 3 (Homo sapiens) (O95633 whole entry, looked up): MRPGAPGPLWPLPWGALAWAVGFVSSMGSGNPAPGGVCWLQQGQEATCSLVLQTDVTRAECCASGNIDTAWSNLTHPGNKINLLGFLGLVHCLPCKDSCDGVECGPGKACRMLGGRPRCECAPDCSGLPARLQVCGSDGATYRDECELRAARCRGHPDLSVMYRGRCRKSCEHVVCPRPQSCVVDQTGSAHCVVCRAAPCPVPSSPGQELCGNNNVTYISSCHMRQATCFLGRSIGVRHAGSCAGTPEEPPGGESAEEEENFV
# [9] = molecular target: Dickkopf-related protein 1 (Homo sapiens) (UniProt O94907); assay: DKK1 binders on small-molecule microarrays, primary screen, biochemical, small-molecule microarray, 635 nm fluorescence scan (AID 1106); settings: DKK1 binding, higher = more signal;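 note: score merges emission near 667 nm with signal to noise over three replicate slides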
# Sequence of Dickkopf-related protein 1 (Homo sapiens) (O94907 whole entry, looked up): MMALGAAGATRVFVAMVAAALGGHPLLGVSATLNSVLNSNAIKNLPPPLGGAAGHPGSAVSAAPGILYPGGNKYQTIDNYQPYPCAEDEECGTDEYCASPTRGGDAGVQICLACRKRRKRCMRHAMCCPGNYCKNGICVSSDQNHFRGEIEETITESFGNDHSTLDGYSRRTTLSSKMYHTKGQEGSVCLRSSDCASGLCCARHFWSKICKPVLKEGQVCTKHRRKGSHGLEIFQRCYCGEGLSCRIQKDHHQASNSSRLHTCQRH
# [10] = test system: Inhibin beta A chain (activin A); assay: INHBA (activin A) binders on microarrays, primary screen, biochemical, small-molecule microarray, 635 nm fluorescence scan (AID 1107); settings: small-molecule microarray binding, higher = more signal;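 note: mouse activin A protein probed at 4.33 µg/mL on printed slides; score merges bound-protein fluorescence near 667 nm with spot signal-to-noise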
# [11] = test system: Human papillomavirus type 1a protein E7 (residues 44-93); assay: HPV1a E7 fragment binders on microarrays, primary screen, biochemical, small-molecule microarray, residues 44-93, 635 nm fluorescence (AID 1108); settings: small-molecule microarray binding, fluorescence 635 nm; higher = more signal;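 note: E7 fragment applied at 1 µg/mL in TBST for 1 h at 4 C; score combines spot fluorescence with its signal to noise ratio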
# [12] = modulators of HCV replicon luciferase signal, primary screen, HCV replication inhibitor project, Huh7 cells, luciferase reporter (AID 1109); settings: 48 h, higher = more signal;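 note: huh7 hepatoma cells harbouring a luciferase neomycin HCV replicon reporter; luciferase luminescence as measure of HCV replicon replication; test concentration not given here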
# [13] = molecular target: Left-right determination factor 2 (Homo sapiens) (UniProt O00292); assay: LEFTY2 binders on small-molecule microarrays, primary screen, biochemical, small-molecule microarray, 635 nm fluorescence scan (AID 1110); settings: LEFTY2 binding, higher = more signal
# Sequence of Left-right determination factor 2 (Homo sapiens) (O00292 whole entry, looked up): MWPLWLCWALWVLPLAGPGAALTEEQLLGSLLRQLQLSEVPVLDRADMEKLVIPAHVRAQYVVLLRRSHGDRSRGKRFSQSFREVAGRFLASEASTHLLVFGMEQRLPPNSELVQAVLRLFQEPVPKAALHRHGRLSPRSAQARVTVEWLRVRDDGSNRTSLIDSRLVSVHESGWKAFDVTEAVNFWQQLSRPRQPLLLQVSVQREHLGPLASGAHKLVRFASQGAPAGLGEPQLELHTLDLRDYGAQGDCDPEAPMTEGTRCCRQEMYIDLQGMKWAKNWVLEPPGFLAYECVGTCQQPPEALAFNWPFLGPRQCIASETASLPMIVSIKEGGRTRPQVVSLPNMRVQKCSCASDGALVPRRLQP
# [14] = molecular target: Calmodulin-1 (Homo sapiens) (UniProt P0DP23); assay: CALM1 binders on microarrays, EGTA buffer, profiling panel, biochemical, small-molecule microarray, Cy5-labelled CALM1 (AID 1111); settings: Cy5-CALM1 binding fluorescence, higher = more signal;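 note: labelled calmodulin applied in Tris saline Tween buffer holding calcium plus EGTA and DTT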
# [15] = molecular target: Calmodulin-1 (Homo sapiens) (UniProt P0DP23); assay: calcium-bound CALM1 binders on microarrays, profiling panel, artefact control for SMM control-protein annotation, biochemical, small-molecule microarray, Cy5-labelled CALM1, plus calcium (AID 1112); settings: Cy5-CALM1 binding fluorescence, higher = more signal;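 note: score merges spot fluorescence with signal to noise from triplicate slides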
# [16] = small-molecule microarray binders of probe aWnt5a, primary screen, biochemical, biotinylated probe, 635/667 nm fluorescence (AID 1113); settings: higher = more signal;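 note: score merges 667 nm fluorescence intensity with signal-to-noise per printed feature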
# [17] = small-molecule microarray binders of probe aShh, primary screen, biochemical, biotinylated probe, 635/667 nm fluorescence (AID 1114); settings: higher = more signal;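 note: probe is biotin-labelled aShh protein from a stem cell growth factor screen; measures binding of labelled protein to compounds printed on the slide; score merges feature fluorescence at 667 nm with signal-to-noise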
# [18] = small-molecule microarray binders of probe aNog, primary screen, biochemical, biotinylated probe, 635/667 nm fluorescence (AID 1115); settings: higher = more signal;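 note: probe is biotinylated aNog protein used at 0.15 µg/mL for 1 h at 4 C; z-score combines 667 nm fluorescence of each spot with its signal to noise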
# [19] = molecular target: Torsin-1A-interacting protein 1 (Homo sapiens) (UniProt Q5JTV8); assay: LAP1 binders from COS7 cell lysate, primary screen, small-molecule microarray, 635/667 nm fluorescence (AID 1116); settings: COS7-hLAP1 lysate binding, 635 nm fluorescence, higher = more signal
# Sequence of Torsin-1A-interacting protein 1 (Homo sapiens) (Q5JTV8 whole entry, looked up): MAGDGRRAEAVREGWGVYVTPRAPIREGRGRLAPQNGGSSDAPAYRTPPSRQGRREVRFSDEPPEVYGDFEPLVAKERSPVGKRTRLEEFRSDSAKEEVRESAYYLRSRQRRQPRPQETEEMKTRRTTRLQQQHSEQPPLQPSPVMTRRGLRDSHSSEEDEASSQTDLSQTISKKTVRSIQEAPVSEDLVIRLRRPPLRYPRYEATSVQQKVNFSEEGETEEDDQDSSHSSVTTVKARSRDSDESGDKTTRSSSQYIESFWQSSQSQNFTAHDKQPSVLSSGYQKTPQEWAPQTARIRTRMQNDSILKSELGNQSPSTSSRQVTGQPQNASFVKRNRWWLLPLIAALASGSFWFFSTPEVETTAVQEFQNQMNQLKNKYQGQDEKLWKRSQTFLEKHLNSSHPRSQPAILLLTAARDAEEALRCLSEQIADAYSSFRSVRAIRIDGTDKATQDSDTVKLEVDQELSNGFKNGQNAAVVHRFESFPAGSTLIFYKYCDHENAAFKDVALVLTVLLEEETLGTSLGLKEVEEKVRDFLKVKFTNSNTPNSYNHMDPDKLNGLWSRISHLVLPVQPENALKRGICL
# [20] = molecular target: Alpha-bungarotoxin (Bungarus multicinctus) (UniProt P60615); assay: alpha-bungarotoxin binders on microarray, profiling panel, artefact control for SMM control protein annotation, biochemical, small-molecule microarray, Alexa647 label, 635/667 nm fluorescence (AID 1117); settings: alpha-BTX-A647 binding fluorescence, higher = more signal
# Sequence of Alpha-bungarotoxin (Bungarus multicinctus) (P60615 whole entry, looked up): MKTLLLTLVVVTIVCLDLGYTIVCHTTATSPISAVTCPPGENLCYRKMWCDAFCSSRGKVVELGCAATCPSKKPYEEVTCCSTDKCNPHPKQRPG
SMILES,composite z-score [1],composite z-score [2],composite z-score [3],z-score [4],composite z-score [5],composite z-score [6],composite z-score [7],composite z-score [8],composite z-score [9],composite z-score [10],composite z-score [11],z-score [12],composite z-score [13],composite z-score [14],composite z-score [15],composite z-score [16],composite z-score [17],composite z-score [18],composite z-score [19],composite z-score [20]
COC(=O)C1(Cc2ccccc2)C=C2C(=C(C)C(=O)C2C)CN1 (stereo not given),1.66,1.21,1.22,1.44 (inactive),0.231,-0.333,-0.362,0.513,-0.424,1.43,-0.706,0.0597,-0.479,1.92,0.536,-0.0644,-0.0035,1.68,1.8,0.242
COCCOC(=O)N1C(=O)[C@@]2(c3cc(C#CCCO)ccc31)[C@H](c1ccccc1OCCO)N1[C@H](c3ccccc3)[C@H](c3ccccc3)OC(=O)[C@H]1[C@@H]2C(N)=O,1.3,-0.154,0.0318,-1.51 (inactive),1.19,1.21,0.312,1.05,0.433,-0.0938,1.41,-1.64,0.416,1.25,-0.0732,0.002,0.0204,-0.467,0.606,1.23
CC(C)NC(=O)[C@@]1(C)c2ccccc2C(=O)N(Cc2ccccc2)[C@H]1c1ccc(CO)cc1,1.7,-0.152,0.424,-0.44 (inactive),-1.2,-0.0543,-0.921,-0.394,-0.0744,-1.14,0.864,-0.957,-1.47,-0.155,-0.672,-0.0819,-0.209,-0.45,-0.922,0.386
CC(C)(C)N1CC=CC23O[C@@H]4/C=C\CCCOC(=O)C4[C@H]2C(=O)N(CCCO)[C@@H]3C1=O (stereo not given in full),1.18,-0.396,-0.006,0.539 (inactive),-0.795,-0.416,-1.33,-0.996,-1.07,0.076,-0.751,0.0578,0.178,-0.71,-0.275,-0.172,-0.0192,0.185,-1.37,-1.62
O=C1C[C@@](C(=O)NC2CC2)(c2ccc([N+](=O)[O-])cc2)[C@@H](c2ccc(CO)cc2)N1C1CCCCC1,1.68,0.0035,0.49,-0.975 (inactive),1.5,0.808,0.359,1.32,0.517,0.357,1.44,-2.02,0.257,0.522,0.435,-0.1,0.149,-0.292,1.43,0.538
